# Bioassay records (PubChem)
# Shown are actives, neighbours in structure and some others; about 6% of the full set was active somewhere.
# D3 antag = qHTS of D3 Dopamine Receptor Antagonist: qHTS | D(3) dopamine receptor (Homo sapiens), P35462 | D3R cells, DiscoveRx beta-arrestin luminescence, antagonist mode; stronger effect = lower value | max response, negative = inhibition, % | 2.5% of 360,000 active; in the data active means max response below about -50%; inconclusive means no clear call, values can overlap the other calls; further: on the % scale 0 is the no-effect control and ±100 the full control effect
#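 Cells plated overnight at 1500 cells/well, then exposed to library compounds with dopamine controls for 90 minutes at 37 degrees C. DiscoveRx reagent added for 30–60 minutes at room temperature; luminescence read, quantitative HTS format.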
# D3 ag = qHTS of D3 Dopamine Receptor Agonist: qHTS | max activation, % | D3R DiscoveRx beta-arrestin cells, luminescence, 90 min | 0.58% of 410,000 active | D(3) dopamine receptor (Homo sapiens), P35462; in the data active means max activation above about 30%; further: 0% is about no effect
#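 Agonist mode: compounds and dopamine controls were applied to plated cells for 90 min at 37 degrees C after an overnight attachment at 1500 cells/well. Luminescent read-out followed 30 - 60 minutes at room temperature with DiscoveRx detection reagent.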
# D1 antag = Antagonist of Human D 1 Dopamine Receptor: qHTS; D(1A) dopamine receptor (Homo sapiens), P21728; activity change, negative = inhibition, % at 10 µM; 3.2% of 360,000 active; AID 504652, 2011; HEK293 TREx D1 cells, calcium flux, dopamine EC80; stronger effect = lower value; in the data active means activity change below about -30%; further: on the % scale 0 is the no-effect control and ±100 the full control effect
# Target sequence (P21728 whole entry, looked up): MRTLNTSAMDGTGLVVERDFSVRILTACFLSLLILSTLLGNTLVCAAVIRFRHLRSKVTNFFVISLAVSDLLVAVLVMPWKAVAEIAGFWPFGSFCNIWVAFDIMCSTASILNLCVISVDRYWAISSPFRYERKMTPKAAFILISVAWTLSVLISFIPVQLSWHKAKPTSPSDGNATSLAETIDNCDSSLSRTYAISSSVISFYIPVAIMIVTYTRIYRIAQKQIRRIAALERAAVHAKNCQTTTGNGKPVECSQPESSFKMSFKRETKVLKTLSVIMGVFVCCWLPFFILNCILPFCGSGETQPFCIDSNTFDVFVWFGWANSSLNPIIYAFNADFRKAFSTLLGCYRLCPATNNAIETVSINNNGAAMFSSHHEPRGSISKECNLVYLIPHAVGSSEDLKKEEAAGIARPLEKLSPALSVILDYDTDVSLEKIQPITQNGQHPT
#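 Inducible Hek293 Trex D1 cells (tetracycline, overnight, 30 C). Calcium dye 30–90 min RT. Antagonist mode: EC80 dopamine added after 180 s compound read.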
# D1 potentiator = Potentiators of Human D1 Dopamine Receptor: qHTS | potentiation, % at 10 µM | HEK293 TREx D1 cells, calcium flux, dopamine EC20 potentiation | 0.036% of 360,000 active | D(1A) dopamine receptor (Homo sapiens), P21728; in the data active means potentiation above about 30%; further: 0% is about no effect
# D1 agonist = Allosteric Agonists of the Human D1 Dopamine Receptor: qHTS; activation, % at 2 µM; HEK293 T-REx D1 cells, calcium flux, agonist mode; AID 504660, 2011; 1% of 360,000 active; in the data active means activation above about 30%; further: 0% is about no effect
#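 Agonism was scored from calcium flux recorded over 180 s (1 read/s) after pintool compound addition, following a 10-cycle baseline. Cells were inducible force-coupled HEK293 TREx D1, plated overnight at 30 C and loaded with no-wash calcium dye.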
# Active calls of the source: *; ? = inconclusive; nt = no result shown; ! = not active in a repeat.
SMILES,D3 antag,D3 ag,D1 antag,D1 potentiator,D1 agonist
Cc1ccnc(NC(=S)NC(=O)/C=C/c2ccco2)c1,-51*,2,-2,-3,1
COc1ccc(Cc2nc3ccc(C(=O)NC4CCOC4)cc3o2)cc1 (centres undefined),7,9,6,2,7
Cc1ccc(S(=O)(=O)c2nnn3c2nc(NC2CCCCCC2)c2sccc23)cc1C,nt,23,-13,-1,2
COc1cccc2cc(C(=O)OCC(=O)NC3CCCC(C)C3C)c(=O)oc12 (centres undefined),-9,82*,nt,nt,nt
Cc1ccc(OC(C)C(=O)Nc2ccncc2)cc1C (centres undefined),3,14,-32*,-8,18
Clc1ccc(OCCCN2CCc3ccccc3C2)c(Br)c1,-105*,-3,6,-4,0
O=C(Nc1ccc(O)c2c(=O)cc(-c3ccccc3Cl)oc12)c1ccc(Cl)c(Cl)c1,-83*,-28,3,-9,1
CC(NC(=O)CCN1N=C(c2ccccc2)CCC1=O)c1ccc2c(c1)OCCO2 (centres undefined),nt,nt,-4,-6,0
CC(=O)NS(=O)(=O)c1cccnc1Nc1ccc(Cl)cc1,8,4,-2,-5,3
COc1cc(CC(NC(C)=O)C(=O)NC2CCN(C(=O)Nc3ccc(C)cc3)CC2)cc(OC)c1 (centres undefined),13,-4,1,-4,-1
COc1ccc(C)cc1NC(=O)CSc1ccc(-c2sc(C)nc2C)nn1,22,11,-50*,-2,10
Cc1cc(C)c(C(=O)COC(=O)Cn2c(C)csc2=O)cc1C,16,8,-36*,-11,3
C=CCOc1ccc(C2C(C(=O)c3cccs3)=C(O)C(=O)N2c2nnc(C)s2)cc1 (centres undefined),-63*,-13,nt,nt,nt
S=C(NCc1ccccc1)NC1CCCCC1,20,-4,-3,-4,1
O=C(COCc1cc(-c2ccc3c(c2)OCO3)on1)Nc1cc(Cl)ccc1O,nt,6,2,-2,5
Cc1cc(NC(=O)CSc2nc3ccccc3n2CC(=O)N2CC(C)CC(C)C2)no1 (centres undefined),16,6,-41*,1,-1
COc1cccc(C(=O)Nc2nnc(Cc3ccc(OC)c(OC)c3)s2)c1,-8,2,-6,2,4
CC1CN(CCOCCSc2ccc(Cl)cc2)CC(C)O1 (centres undefined),-64*,-7,-24,-7,1
O=c1oc2c(-c3ccc([N+](=O)[O-])cc3)cc(O)cc2s1,-56*,-5,-6,-2,11
O=C1C2CCCCN2C(=O)N1CCCCN1CCN(c2ccccc2Oc2ccccc2)CC1 (centres undefined),-104*,-22,0,-8,6
COCCNC(=O)/C(C#N)=C/c1cc(C(C)C)c(OC)cc1C,-77*,-40,-22,-8,0
Cc1cccc(N2CCN(C(=O)c3ccccn3)CC2C)c1 (centres undefined),23,3,-4,-3,1
CCCc1cc(N2CCCC(C(=O)Nc3cc(Cl)ccc3OC)C2)n2ncnc2n1 (centres undefined),20,-1,nt,nt,nt
N#C[C@@H]1N(Cc2ccccc2)C(=O)[C@H]2CC3C=CC21O3 (some centres undefined),0,13,-32*,-8,2
COc1ccc(NC(=O)CCCCCn2nnc3ccccc3c2=O)cc1,-9,-14,-21,-4,0
SMILES,D3 antag,D3 ag,D1 antag,D1 potentiator,D1 agonist
COc1ccc(C2=CC(c3cccc(C)c3)n3nnnc3N2)cc1 (centres undefined),nt,5,9,-2,2
CN(Cc1ccccc1)C(=O)c1[nH]c(C(F)(F)F)nc1-c1ccccc1,8,3,nt,nt,nt
O=C(C1CCCN(S(=O)(=O)c2ccc(Br)cc2)C1)N1CCOCC1 (centres undefined),-18,-9,-53*,6,6
FC(F)(F)c1ccnc(N2CCN(Cc3cnc(-c4ccccc4)[nH]3)CC2)c1,-77*,-18,3,-11,10
Cc1ccc(Sc2c(C)nn(C(=O)COc3ccccc3)c2C)cc1,nt,-7,-10,-3,21
O=C1C(=O)c2c(ccc3ccccc23)-c2ccccc21,-53*,-14,nt,nt,nt
CCOC(=O)c1c(CN2CCN(C)CC2)n(-c2ccccc2)c2cc(Br)c(O)cc12,-64*,-18,6,-18,11
Cc1ccc(CCNS(=O)(=O)c2cc(-c3cc(C)no3)ccc2C)cc1,nt,8,-12,-3,7
Cc1c(C(=O)N(C)C)sc2nc(-c3ccccn3)[nH]c(=O)c12,-57*,1,-4,-2,2
COC(=O)C[C@H]1C=C[C@H](NC(=O)Nc2ccccc2OC)[C@@H](CO)O1,6,1,nt,nt,nt
CCC(=O)N1CCc2cc(S(=O)(=O)NCCC(=O)NC(C)c3ccccc3)ccc21 (centres undefined),nt,3,5,0,2
CC(C)Oc1ccc(/C=C(\C#N)C(=O)NC2CC2)cc1,-6,-7,nt,nt,nt
COc1cc(C=O)ccc1O,nt,3,nt,nt,nt
Cc1cccc(NC(=O)c2c(NC(=O)C(F)(F)F)sc3c2CCCCC3)c1,nt,15,-37*,-2,34*
O=C(O)CNC(=O)/C(=C/c1ccco1)NC(=O)/C=C/c1ccccc1,10,2,-36*,-8,270*
COc1ccc(-c2csc(-c3c(N)c(C(=O)c4ccccc4)n4ccccc34)n2)cc1OC,nt,-2,-16,-2,1
CCOC(=O)C1=CN(Cc2cccc(F)c2)S(=O)(=O)NC1c1ccc2ccccc2c1 (centres undefined),-59*,-18,nt,nt,nt
CCOC(=O)[C@]12CCC=C1N(Cc1ccc(Cl)cc1Cl)C(=O)[C@H](CC(=O)NCC1CCCCC1)C2,-14,1,nt,nt,nt
COc1ccc(Cn2nnc(C(=O)Nc3ccc4c(c3)OCCO4)c2N)cc1Br,-22,-1,4,-1,4
O=C(Cn1c(C(=O)N2CCN(C3CCCC3)CC2)cc2sccc21)c1ccccc1,-78*,-37,2,0,1
CCn1c2ccc(C)cc2c2nnc(SCCN3CCOCC3)nc21,-23,-2,16,1,1
CN1CCN(S(=O)(=O)c2cccc(C(=O)N(C)CC(=O)Nc3ccc(F)c(F)c3F)c2)CC1,-2,4,11,-9,179*
CC(=C/c1ccccc1)/C=N/n1c(-c2ccco2)n[nH]c1=S,-23,-4,1,4,17
